Targets with a hit are over-represented here; the source holds about 8,800 in all. About 0.5% of all pairs of compound and target were hits.
Legend:
Assay in all cases: log2 fold change, soluble protein after heating vs DMSO (PISA); higher = thermal stabilisation; K562 lysate, 10 uM; active = over 0.2 and 3.5 SD of the protein, either way, in both replicates (recomputed)
dasatinib = compound: Cc1nc(Nc2ncc(C(=O)Nc3c(C)cccc3Cl)s2)cc(N2CCN(CCO)CC2)n1 [dasatinib]
Procedure, shortened: (§1)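 Following dounce homogenisation of K562 pellets in PBS pH 7.4 with 1 mM MgCl2, crude extract at 1 mg/mL protein was incubated for 30 min with 10 μM compound. Aliquots were then heated for 3 min over 48°C-58°C and pooled, NP-40 was added to 0.5% at 4°C, and soluble protein was recovered as the supernatant at 21,000xg for 90 min. Channel-sum-equalised TMTpro 16plex LC-MS/MS quantified this protein. Each value, from duplicates, is a log-two fold change in thermal stability relative to solvent controls.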

[1] = compound: Cn1cc(-c2ccc3c(c2)CCN3C(=O)Cc2cccc(C(F)(F)F)c2)c2c(N)ncnc21
Procedure, shortened: as §1

quisinostat = compound: Cn1cc(CNCC2CCN(c3ncc(C(=O)NO)cn3)CC2)c2ccccc21 [quisinostat]
Procedure, shortened: as §1

[2] = compound: NC(=O)Nc1cc(-c2cccc(F)c2)sc1C(=O)N[C@H]1CCCNC1
Procedure, shortened: as §1

[3] = compound: NC(=O)c1cnc(N[C@@H]2CCCC[C@@H]2N)nc1Nc1cccc(-n2nccn2)c1
Procedure, shortened: as §1

[4] = compound: NC1(c2ccc(-c3nc4ccn5c(=O)[nH]nc5c4cc3-c3ccccc3)cc2)CCC1
Procedure, shortened: as §1

vorinostat = compound: O=C(CCCCCCC(=O)Nc1ccccc1)NO [vorinostat]
Procedure, shortened: as §1

silmitasertib = compound: O=C(O)c1ccc2c(c1)nc(Nc1cccc(Cl)c1)c1ccncc12 [silmitasertib]
Procedure, shortened: as §1

[5] = compound: O=C1NC(=O)C(c2cnc3ccccn23)=C1c1cn2c3c(cc(F)cc13)CN(C(=O)N1CCCCC1)CC2
Procedure, shortened: as §1

[6] = compound: NCC(=O)Nc1ccc(-n2nc(C(F)(F)F)cc2-c2ccc3c(ccc4ccccc43)c2)cc1
Procedure, shortened: as §1

entospletinib = compound: c1cn2cc(-c3ccc4cn[nH]c4c3)nc(Nc3ccc(N4CCOCC4)cc3)c2n1 [entospletinib]
Procedure, shortened: as §1

nilotinib = compound: Cc1cn(-c2cc(NC(=O)c3ccc(C)c(Nc4nccc(-c5cccnc5)n4)c3)cc(C(F)(F)F)c2)cn1 [nilotinib]
Procedure, shortened: as §1

[7] = compound: Cc1nc(Nc2n[nH]c3c2CN(C(=O)N[C@H](CN(C)C)c2ccccc2)C3(C)C)c2sccc2n1
Procedure, shortened: as §1

[8] = compound: Cc1ncc(-c2ccnc(Nc3ccc(S(C)(=O)=O)cc3)n2)n1C(C)C
Procedure, shortened: as §1

tipifarnib = compound: Cn1cncc1[C@@](N)(c1ccc(Cl)cc1)c1ccc2c(c1)c(-c1cccc(Cl)c1)cc(=O)n2C [tipifarnib]
Procedure, shortened: as §1

Measured: log2 fold change

BICRA (UniProt Q9NZM4)
inactive: dasatinib 0.088 | [1] -0.1 | quisinostat 0.037 | [2] -0.004 | [3] 0.054 | [4] -0.382 | vorinostat 0.11 | silmitasertib -0.203 | [5] -0.076

CCAR2 (UniProt G3V119)
inactive: [3] -0.015

ATXN2 (UniProt F8WB05)
inactive: dasatinib 0.035 | [1] -0.058 | quisinostat -0.208 | [2] -0.025 | [3] 0.025 | [4] -0.394 | [6] 0.013 | vorinostat 0.011 | silmitasertib 0.271 | [5] 0.115 | entospletinib -0.016

CEP295 isoform 3 (UniProt Q9C0D2)
Chain of UniProt Q9C0D2 (Q9C0D2 whole entry, looked up): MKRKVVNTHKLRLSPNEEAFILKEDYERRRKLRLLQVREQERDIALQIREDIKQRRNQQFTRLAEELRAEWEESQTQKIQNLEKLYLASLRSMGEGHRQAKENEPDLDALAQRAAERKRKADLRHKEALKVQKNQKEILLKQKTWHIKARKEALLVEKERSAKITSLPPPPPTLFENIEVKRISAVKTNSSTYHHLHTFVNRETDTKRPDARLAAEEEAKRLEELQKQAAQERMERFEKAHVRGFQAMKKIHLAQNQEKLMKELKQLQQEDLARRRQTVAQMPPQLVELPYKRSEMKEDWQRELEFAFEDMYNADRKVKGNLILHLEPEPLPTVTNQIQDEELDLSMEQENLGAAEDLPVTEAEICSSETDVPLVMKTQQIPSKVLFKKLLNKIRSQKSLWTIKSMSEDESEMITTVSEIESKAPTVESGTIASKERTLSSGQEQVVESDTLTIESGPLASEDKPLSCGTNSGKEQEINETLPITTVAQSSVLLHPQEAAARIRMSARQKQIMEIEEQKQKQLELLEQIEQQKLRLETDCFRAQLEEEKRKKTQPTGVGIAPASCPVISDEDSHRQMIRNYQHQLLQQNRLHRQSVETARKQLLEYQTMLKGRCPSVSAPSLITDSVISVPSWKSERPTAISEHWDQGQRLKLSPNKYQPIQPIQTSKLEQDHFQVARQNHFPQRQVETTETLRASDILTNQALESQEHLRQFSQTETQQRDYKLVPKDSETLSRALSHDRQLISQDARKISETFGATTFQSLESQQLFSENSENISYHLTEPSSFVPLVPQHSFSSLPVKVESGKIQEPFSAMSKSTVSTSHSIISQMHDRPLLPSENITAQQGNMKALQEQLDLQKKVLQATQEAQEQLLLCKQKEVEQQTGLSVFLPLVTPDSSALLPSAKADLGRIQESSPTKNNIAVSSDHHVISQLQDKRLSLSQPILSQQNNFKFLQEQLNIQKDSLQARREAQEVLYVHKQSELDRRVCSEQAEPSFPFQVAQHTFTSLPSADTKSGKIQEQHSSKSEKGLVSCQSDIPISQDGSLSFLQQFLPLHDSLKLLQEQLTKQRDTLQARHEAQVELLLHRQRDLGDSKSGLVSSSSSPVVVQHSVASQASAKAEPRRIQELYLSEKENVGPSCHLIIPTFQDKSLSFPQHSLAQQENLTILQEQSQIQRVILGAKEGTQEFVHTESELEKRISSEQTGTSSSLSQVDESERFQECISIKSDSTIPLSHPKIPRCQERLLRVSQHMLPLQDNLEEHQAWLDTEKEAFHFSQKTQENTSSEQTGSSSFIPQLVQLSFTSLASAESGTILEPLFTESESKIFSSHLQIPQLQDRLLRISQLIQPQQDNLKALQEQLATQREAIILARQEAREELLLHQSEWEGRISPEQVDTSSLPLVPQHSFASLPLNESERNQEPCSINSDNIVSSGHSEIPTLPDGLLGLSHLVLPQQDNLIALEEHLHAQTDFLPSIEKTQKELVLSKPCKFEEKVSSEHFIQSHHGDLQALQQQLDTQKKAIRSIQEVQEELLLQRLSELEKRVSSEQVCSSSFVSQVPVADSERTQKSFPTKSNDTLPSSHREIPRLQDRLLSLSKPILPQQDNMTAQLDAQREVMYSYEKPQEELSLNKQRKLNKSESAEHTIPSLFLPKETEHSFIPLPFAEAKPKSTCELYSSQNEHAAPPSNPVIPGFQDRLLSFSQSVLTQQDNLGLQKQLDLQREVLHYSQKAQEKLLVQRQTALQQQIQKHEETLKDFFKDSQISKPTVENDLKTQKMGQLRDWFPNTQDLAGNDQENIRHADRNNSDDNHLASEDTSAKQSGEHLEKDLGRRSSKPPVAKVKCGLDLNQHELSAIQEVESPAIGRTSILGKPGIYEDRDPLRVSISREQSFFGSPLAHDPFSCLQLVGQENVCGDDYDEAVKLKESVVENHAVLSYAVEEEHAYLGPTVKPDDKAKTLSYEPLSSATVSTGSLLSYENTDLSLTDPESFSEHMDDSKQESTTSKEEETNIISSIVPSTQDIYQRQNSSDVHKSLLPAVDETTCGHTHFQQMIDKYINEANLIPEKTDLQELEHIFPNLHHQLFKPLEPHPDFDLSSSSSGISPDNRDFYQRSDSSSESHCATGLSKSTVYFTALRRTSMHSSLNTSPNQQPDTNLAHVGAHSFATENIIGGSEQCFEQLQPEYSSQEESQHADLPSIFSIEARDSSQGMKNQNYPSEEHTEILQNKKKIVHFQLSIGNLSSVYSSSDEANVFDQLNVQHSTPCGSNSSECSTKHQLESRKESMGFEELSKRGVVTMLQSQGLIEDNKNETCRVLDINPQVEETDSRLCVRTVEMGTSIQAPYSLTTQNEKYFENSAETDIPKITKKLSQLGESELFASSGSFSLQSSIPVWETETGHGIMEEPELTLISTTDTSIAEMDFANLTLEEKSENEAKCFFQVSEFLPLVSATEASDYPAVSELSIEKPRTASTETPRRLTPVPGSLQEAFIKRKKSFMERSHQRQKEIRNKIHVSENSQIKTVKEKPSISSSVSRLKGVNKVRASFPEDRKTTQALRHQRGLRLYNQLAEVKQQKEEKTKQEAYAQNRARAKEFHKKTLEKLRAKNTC
inactive: nilotinib 0.016 | [7] 0.046 | [8] 0.006 | quisinostat 0.017 | tipifarnib 0.062 | [2] -0.038 | [3] 0.14 | [4] 0.046 | vorinostat -0.004 | silmitasertib 0.076 | [5] -0.076 | entospletinib 0.087

CANX (UniProt D6RHJ3)
inactive: nilotinib -0.055 | [7] 0.129 | [8] 0.191 | tipifarnib 0.126 | [3] -0.103 | [6] 0.012

AUH (UniProt Q13825)
Chain of UniProt Q13825 (Q13825 whole entry, looked up): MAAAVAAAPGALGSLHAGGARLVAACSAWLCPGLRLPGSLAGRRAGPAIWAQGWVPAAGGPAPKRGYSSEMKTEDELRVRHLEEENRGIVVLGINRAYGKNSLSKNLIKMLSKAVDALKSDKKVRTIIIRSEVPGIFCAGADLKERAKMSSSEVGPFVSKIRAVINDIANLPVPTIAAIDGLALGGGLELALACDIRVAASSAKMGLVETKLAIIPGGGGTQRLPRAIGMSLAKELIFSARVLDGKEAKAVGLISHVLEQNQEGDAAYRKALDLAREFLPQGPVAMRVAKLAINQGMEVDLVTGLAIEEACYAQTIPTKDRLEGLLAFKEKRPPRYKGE
inactive: dasatinib -0.274 | [1] 0.14 | quisinostat -0.002 | [2] -0.018 | [3] 0.193 | [4] -0.066 | [6] 0.1 | vorinostat -0.068 | silmitasertib 0.017 | [5] -0.063 | entospletinib -0.11

CEP128 (UniProt Q6ZU80)
inactive: dasatinib -0.168 | [1] 0.041 | [6] 0.017 | entospletinib -0.081

CDKL5 (UniProt O76039)
inactive: dasatinib -0.095 | [1] 0.188 | quisinostat -0.283 | [2] -0.002 | [3] 0.069 | [6] 0.037 | [5] 0.011 | entospletinib 0.017

CAPNS1 (UniProt U3KPR7)
inactive: nilotinib -0.166 | [7] -0.416 | [8] 0.226 | tipifarnib 0.161 | [3] -0.214

B3GALT6 (UniProt Q96L58)
Chain of UniProt Q96L58 (Q96L58 whole entry, looked up): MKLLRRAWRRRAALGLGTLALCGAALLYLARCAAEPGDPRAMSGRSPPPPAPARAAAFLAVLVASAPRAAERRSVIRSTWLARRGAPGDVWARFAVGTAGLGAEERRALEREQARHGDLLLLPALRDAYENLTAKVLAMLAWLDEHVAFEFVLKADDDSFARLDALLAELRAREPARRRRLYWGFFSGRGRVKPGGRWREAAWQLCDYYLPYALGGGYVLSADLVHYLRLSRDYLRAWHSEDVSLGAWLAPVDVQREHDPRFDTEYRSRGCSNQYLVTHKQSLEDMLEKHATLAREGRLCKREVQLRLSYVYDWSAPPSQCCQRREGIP
inactive: dasatinib -0.148 | [1] 0.233 | quisinostat -0.086 | [2] 0.137 | [4] -0.174 | vorinostat 0.218 | silmitasertib -0.029 | [5] 0.071

BRAF (UniProt P15056)
Chain of UniProt P15056 (P15056 whole entry, looked up): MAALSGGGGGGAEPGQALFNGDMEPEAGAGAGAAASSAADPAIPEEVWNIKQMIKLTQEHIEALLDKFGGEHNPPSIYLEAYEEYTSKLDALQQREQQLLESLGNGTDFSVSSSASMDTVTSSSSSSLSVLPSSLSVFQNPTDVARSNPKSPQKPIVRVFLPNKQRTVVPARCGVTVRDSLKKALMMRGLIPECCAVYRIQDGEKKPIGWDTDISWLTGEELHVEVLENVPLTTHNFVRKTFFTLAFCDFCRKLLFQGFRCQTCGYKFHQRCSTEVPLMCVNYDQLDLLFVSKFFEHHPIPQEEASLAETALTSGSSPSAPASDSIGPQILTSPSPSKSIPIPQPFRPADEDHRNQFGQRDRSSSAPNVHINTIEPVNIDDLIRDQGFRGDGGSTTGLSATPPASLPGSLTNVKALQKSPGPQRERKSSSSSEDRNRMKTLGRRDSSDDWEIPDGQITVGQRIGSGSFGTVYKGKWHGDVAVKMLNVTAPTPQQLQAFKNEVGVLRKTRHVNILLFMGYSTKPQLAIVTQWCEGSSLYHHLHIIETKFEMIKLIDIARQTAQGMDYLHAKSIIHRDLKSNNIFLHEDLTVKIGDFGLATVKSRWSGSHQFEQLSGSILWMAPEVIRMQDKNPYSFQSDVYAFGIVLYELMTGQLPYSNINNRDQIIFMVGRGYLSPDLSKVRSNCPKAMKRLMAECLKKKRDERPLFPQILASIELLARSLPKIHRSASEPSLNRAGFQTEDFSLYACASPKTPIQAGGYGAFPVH
inactive: [7] 0.011 | [8] -0.043 | [1] 0.002 | quisinostat -0.173 | tipifarnib -0.006 | [2] 0.018 | [3] 0.007 | [6] -0.001 | vorinostat -0.339 | silmitasertib 0.061 | [5] -0.008 | entospletinib 0.037

C8orf37 (UniProt Q96NL8)
inactive: dasatinib 0.083 | [1] 0.056 | quisinostat 0.004 | [2] -0.01 | [3] 0.298 | [4] 0.029 | [6] 0.206 | vorinostat 0.084 | silmitasertib 0.044 | [5] 0.008 | entospletinib -0.035

BTRC (UniProt Q9Y297)
active: vorinostat -0.342
inactive: nilotinib 0.006 | [7] 0.02 | [8] -0.003 | tipifarnib 0.02 | [3] 0.059 | [4] 0.031 | [6] 0.03 | silmitasertib 0.035 | entospletinib -0.004

C16orf70 (UniProt Q9BSU1)
inactive: dasatinib 0.042 | [1] -0.091 | quisinostat 0.036 | [2] -0.005 | [3] -0.001 | [4] 0.009 | [6] -0.013 | silmitasertib 0.019 | [5] -0.015 | entospletinib -0.104
active: vorinostat -0.382

CCDC85B (UniProt Q15834)
inactive: dasatinib 0.066 | [1] -0.034 | quisinostat 0.086 | [2] 0.044 | [3] -0.225 | [4] 0.188 | [6] -0.039 | vorinostat 0.088 | silmitasertib 0.042 | [5] -0.077 | entospletinib -0.397

ATE1 (UniProt O95260)
inactive: quisinostat 0.019 | [2] -0.093 | [3] 0.026 | [5] 0.028

CDKN1B (UniProt P46527)
Chain of UniProt P46527 (P46527 whole entry, looked up): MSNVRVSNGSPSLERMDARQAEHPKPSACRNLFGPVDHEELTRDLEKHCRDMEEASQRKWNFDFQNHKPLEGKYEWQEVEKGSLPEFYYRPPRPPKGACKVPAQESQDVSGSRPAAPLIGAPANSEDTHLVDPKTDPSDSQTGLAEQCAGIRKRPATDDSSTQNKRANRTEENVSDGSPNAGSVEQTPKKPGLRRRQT
inactive: dasatinib 0.021 | [1] 0.034 | [2] -0.122 | [3] -0.035 | [4] 0.045 | [6] 0.062 | vorinostat -0.011 | silmitasertib 0.048 | [5] -0.067 | entospletinib -0.028
active: quisinostat 0.393

CACUL1 (UniProt Q86Y37)
Chain of UniProt Q86Y37 (Q86Y37 whole entry, looked up): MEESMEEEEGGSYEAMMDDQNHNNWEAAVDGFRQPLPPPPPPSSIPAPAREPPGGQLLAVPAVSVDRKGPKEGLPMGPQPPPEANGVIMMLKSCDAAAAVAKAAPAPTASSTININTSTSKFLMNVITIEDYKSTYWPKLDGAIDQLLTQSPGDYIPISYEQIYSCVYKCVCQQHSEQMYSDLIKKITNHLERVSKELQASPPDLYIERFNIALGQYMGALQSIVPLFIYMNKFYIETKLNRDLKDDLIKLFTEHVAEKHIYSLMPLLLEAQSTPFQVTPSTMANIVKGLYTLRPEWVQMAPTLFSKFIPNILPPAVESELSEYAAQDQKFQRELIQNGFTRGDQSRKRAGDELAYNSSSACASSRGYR
inactive: dasatinib -0.094 | [1] 0.157 | quisinostat 0.025 | [2] 0.102 | [3] -0.1 | [4] -0.028 | [6] 0.176 | silmitasertib 0.024 | [5] -0.081 | entospletinib -0.056
active: vorinostat -0.543

BMT2 (UniProt Q1RMZ1)
inactive: nilotinib 0.172 | [8] 0.134 | tipifarnib 0
active: [7] -0.923

BCORL1 isoform 3 (UniProt Q5H9F3)
inactive: dasatinib 0.039 | [1] -0.09 | quisinostat 0.035 | [2] 0.235 | [4] -0.091 | [6] 0.177 | vorinostat -0.004 | silmitasertib -0.093 | [5] 0.213 | entospletinib -0.018

CCP110 (UniProt O43303)
inactive: dasatinib 0.063 | [1] -0.01 | quisinostat -0.062 | [2] 0.107 | [4] 0.055 | [6] -0.033 | vorinostat -0.102 | silmitasertib -0.131 | [5] -0.124 | entospletinib 0.045

CENPV (UniProt Q7Z7K6)
inactive: [7] -0.184 | [8] 0.816 | quisinostat 0.038 | tipifarnib 0.08 | [2] -0.077 | [6] 0.396 | [5] 0.039 | entospletinib 0.084
active: nilotinib 1.5

ATG4D (UniProt Q86TL0)
inactive: dasatinib -0.037 | quisinostat -0.085 | [2] 0.084 | [5] 0.117 | entospletinib 0.004
active: [1] -0.57

CHD4, A0A2R8Y521
inactive: nilotinib -0.125 | [7] -0.088 | dasatinib -0.09 | [8] -0.156 | [1] -0.247 | tipifarnib 0.391 | [3] -0.174 | entospletinib -0.313

C3AR1 (UniProt Q16581)
inactive: nilotinib -0.026 | [7] 0.286 | [8] -0.111 | quisinostat 0.065 | tipifarnib -0.036 | [2] -0.033 | [5] -0.013

ATPSCKMT (UniProt Q6P4H8)
Chain of UniProt Q6P4H8 (Q6P4H8 whole entry, looked up): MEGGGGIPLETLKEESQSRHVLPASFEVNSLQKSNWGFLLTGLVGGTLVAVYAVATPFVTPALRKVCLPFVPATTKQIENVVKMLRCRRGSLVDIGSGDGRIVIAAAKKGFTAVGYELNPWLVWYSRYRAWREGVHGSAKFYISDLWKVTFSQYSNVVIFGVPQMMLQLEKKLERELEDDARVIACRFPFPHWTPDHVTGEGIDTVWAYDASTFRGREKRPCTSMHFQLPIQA
inactive: dasatinib 0.052 | [1] -0.021 | quisinostat 0.018 | [2] 0.001 | [5] 0 | entospletinib 0.105

CDC14A isoform 2 (UniProt Q9UNH5)
inactive: nilotinib -0.076 | [7] 0.07 | [8] -0.001 | quisinostat -0.174 | tipifarnib -0.019 | [2] 0.083 | [3] 0.101 | [5] -0.11

CDCA8 (UniProt Q53HL2)
inactive: nilotinib 0.03 | [7] -0.002 | dasatinib 0.012 | [8] -0.277 | [1] -0.011 | tipifarnib 0.046 | [4] -0.051 | [6] 0.066 | vorinostat 0.13 | silmitasertib -0.093 | entospletinib 0.112

BTK isoform 2 (UniProt Q06187)
inactive: nilotinib 0.016 | [7] -0.002 | [8] 0.015 | [1] -0.005 | quisinostat -0.05 | tipifarnib -0.021 | [3] 0.032 | [4] -0.049 | silmitasertib 0.066 | [5] 0.012 | entospletinib 0.3
active: [2] 0.294 | [6] 0.439 | vorinostat -0.322

CARHSP1 (UniProt H3BNU9)
inactive: nilotinib -0.196 | [7] 0.149 | [8] 0.238 | tipifarnib 0.108 | [3] -0.059

C8orf88 (UniProt P0DMB2)
Chain of UniProt P0DMB2 (P0DMB2 whole entry, looked up): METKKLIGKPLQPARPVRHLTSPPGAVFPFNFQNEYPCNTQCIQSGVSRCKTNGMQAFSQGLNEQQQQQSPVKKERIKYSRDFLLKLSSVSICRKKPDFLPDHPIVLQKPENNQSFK
inactive: dasatinib 0.07 | [1] -0.134 | quisinostat -0.042 | [2] -0.011 | [4] 0.084 | silmitasertib 0.056 | [5] 0.024
active: vorinostat -0.455

CDAN1 (UniProt H3BPZ6)
inactive: quisinostat 0.093 | [2] 0.056 | [5] 0.006

CAPNS1 (UniProt K7ES78)
inactive: dasatinib -0.027 | [1] -0.006 | quisinostat 0.247 | [2] -0.002 | [3] 0.053 | [4] -0.099 | [6] -0.234 | vorinostat -0.011 | silmitasertib -0.037 | [5] 0.141

ATXN2 (UniProt F8WB06)
inactive: dasatinib -0.074 | [1] -0.053
